Compound activity as filed in PubChem BioAssay.
CCT modulator: High-Throughput Screening for Modulators of Cytosolic Chaperonin Activity | purified chaperonin ATPase assay, HTRF ADP detection, 30 min | AID 651819, 2012 | 360,000 tested, 0.3% active | activity change, % (no concentration beside the values), hits read low; in the data active means activity change below about -30%; further: on the % scale 0 is the no-effect control and ±100 the full control effect
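Nucleotide hydrolysis assay: TRiC at 20–40 nM final (set by batch activity) with 10 uM ATP, 30 min at 37 °C, in presence of 76 uM compound. Detection by competitive ADP HTRF, 30 min ambient.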
Anesthetic bind: qHTS Assay for Identification of Novel General Anesthetics. apoferritin/1-aminoanthracene competitive binding, fluorescence. Potency, µM (titrated, usually from 77.5 µM), for the others: top-dose activity change, negative = displacement, actives largely listed as inhibitors. 350,000 tested, 0.074% active. AID 485281, 2010; further: potency means the concentration at half of the fitted maximal effect; on the % scale 0 is the no-effect control and ±100 the full control effect; nearly all actives have a fitted effect of over 20% in size
Target sequence (P02791 2-175 limits assumed): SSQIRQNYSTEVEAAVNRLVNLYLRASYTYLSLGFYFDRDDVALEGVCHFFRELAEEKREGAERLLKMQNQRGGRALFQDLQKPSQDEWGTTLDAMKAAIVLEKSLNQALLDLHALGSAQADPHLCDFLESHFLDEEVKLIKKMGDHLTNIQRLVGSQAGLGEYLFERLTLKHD
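Concentration-response curves derived by four-parameter Hill fitting of normalized fluorescence, where compounds displaced 1-AMA from 10 uM horse apoferritin following a brief 10 min room-temperature incubation; propofol titration acted as positive control.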
aSyn rescue: qHTS of alpha-syn Inhibitors; Yeast expressing alpha-synuclein, growth rescue, BacTiter-Glo, 24 h; Potency, µM (highest dose often 46.1 µM), without a hit: at the top dose growth rescue (activation), usual class: activators; 370,000 tested, 0.14% active; AID 652106, 2013; further: potency means the concentration at half of the fitted maximal effect; % of control where 0% means no effect; nearly all actives have a fitted effect of over 65% in size
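Readout is rescue of growth in alpha-synuclein-expressing yeast, so inhibitors of toxicity appear as activators. Growth after 24 hr at 30 deg C in galactose medium is quantified by luminescence.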
Mito fusion yeast: qHTS Assay for Small Molecule Inhibitors of Mitochondrial Division or Activators of Mitochondrial Fusion. S. cerevisiae fusion-defective mutant growth rescue, CellTiterGlo 48 h. Potency, µM (highest dose often 46.1 µM), for the others: at the top dose growth rescue (activation), usual class: activators. 320,000 tested, 0.23% active; further: potency means the concentration at half of the fitted maximal effect; % of control where 0% means no effect; nearly all actives have a fitted effect of over 45% in size
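S. cerevisiae fusion-defective temperature-sensitive mutants (e.g. fzo1-1, mgm1-5) grown 48 h at 37C in YPEG (ethanol/glycerol non-fermentable) medium with 23 nl compound per well; growth rescue read as CellTiterGlo luminescence.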
TDP43 rescue: qHTS of TDP-43 Inhibitors; 410,000 tested, 1.8% active; AID 652104, 2013; Potency, µM (doses to about 46.1 µM), inactives show at the top dose growth rescue (activation), hits mostly activators; TDP-43 expressing yeast growth rescue, BacTiter-Glo, 24 h; further: potency means the concentration at half of the fitted maximal effect; % of control where 0% means no effect; nearly all actives have a fitted effect of over 50% in size
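Yeast cells expressing TDP-43 under galactose induction are exposed to compounds for 24 hr at 30 deg C. BacTiter-Glo luminescence measures growth, so protective compounds score as activators.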
Akt phos inh: HTS Assay for Inhibitors of Akt Phophorylation: Primary Screen. 360,000 tested, 0.32% active. Neuro2A IGF-stimulated pAkt S473 HTRF, 20 min; active compounds read low. AID 651550, 2012. activity change, % for hits at 50 µM; in the data active means activity change below about -80%; inconclusive means mostly about -51% to -80%; further: on the % scale 0 is the no-effect control and ±100 the full control effect
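Single-point screen (50 µM final compound) in Neuro2A cells stimulated 20 min with 6 nM IGF at 37 deg C. After lysis, Ser473-phosphorylated Akt read by HTRF (ex 330 nm, em 615/665 nm) as the 665/615 ratio.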
* marks the source's active call; other numbers are inactive results; i = inactive; ? = inconclusive; / = no result shown; [ ] = remark or other dose. Most compounds without a hit are left out; they make up all but 2.5% or so of the library. Unless noted, the call rests on the fitted dose curve; in most records, active means well fitted curve in the direction sought with a large enough effect; inconclusive means small, poorly fitted or top-dose-only effect, or another doubt; inactive means no such curve, though single readings can be large; an effect the other way counts as inactive or inconclusive.

SMILES	CCT modulator	Anesthetic bind	aSyn rescue	Mito fusion yeast	TDP43 rescue	Akt phos inh
CCn1c(CNC(=O)C2CCCCC2)cc2ccccc21	-52*	29%	4%	1%	-3%	i
O=C1/C(=C/c2ccncc2)Cc2ccccc21	-2	/	-12%	2%	-12%	i
CN(C)S(=O)(=O)Oc1ccsc1C(=O)Nc1ccc(Cl)cc1	-15	?	0%	5%	14µM*	i
CN1C(=O)CC(N2CCN(C(=O)CN3CCCC3)CC2)C1=O (stereo not drawn)	1	0%	5%	1%	-1%	i
CCCn1c(N2CCN(CC(=O)NCc3cccs3)CC2)nc2ccccc21	-1	4%	-4%	-1%	0%	-110%*
COc1ccc(C(=O)C(=O)N2CCC(Cc3ccccc3)CC2)cc1OC	/	/	0%	/	11µM*	i
O=C(CNC(=O)c1cccc(F)c1)OCCOc1cccc(Cl)c1	1	/	8%	8%	13µM*	i
CC(C)CCNC(=O)c1nn(C)c2c1CSc1ccccc1-2	/	5%	/	/	?	/
O=C(CSc1nnc2ccc(-c3ccccn3)nn12)Nc1ccc(F)cc1	1	/	1%	/	9%	i
Cc1nc(-c2ccc(Br)cc2)ccc1C(=O)O	-2	-8%	-9%	9%	16µM*	i
COc1cc(/C=C/c2ccc3ccccc3n2)cc(OC)c1OC	/	/	-24%	/	/	/
CC1CCN(C(=O)c2cccc(S(=O)(=O)N3CCN(c4ccccc4)CC3)c2)CC1	2	/	4%	18µM*	-5%	i
O=[N+]([O-])c1cccc(CN2C(COCc3ccccc3)CCC=CS2(=O)=O)c1 (stereo not drawn)	/	-22%	/	/	/	/
CC1COC(=O)O1 (stereo not drawn)	/	0%	/	/	/	/
CCOC(=O)C1CCN(C(=O)C2CCN(S(=O)(=O)c3ccc4ccccc4c3)CC2)CC1	1	-7%	0%	3%	-22%	i
O=C(Nc1nc(-c2ccc(Br)cc2)ns1)c1ccccc1F	/	13%	/	/	4%	/
Cn1cccc1C(=O)Nc1nc(-c2ccccn2)cs1	0	-6%	?	-9%	14µM*	i
COc1ccc(-c2onc(C)c2C)cc1S(=O)(=O)NCC(C)c1ccccc1 (stereo not drawn)	/	-2%	/	/	35µM*	/
CC(=O)Nc1cccc(-c2csc(Nc3ccc(Cl)cn3)n2)c1	0	-11%	3%	17%	22µM*	i
CCn1c(SCc2nc(-c3ccccc3)no2)nnc1-c1ccco1	1	-1%	2%	5%	18µM*	i
O=C(O)CCC(NC(=O)OCc1ccccc1)C(=O)O (stereo not drawn)	-1	-7%	5%	2%	-20%	i
S=C1N(c2ccccc2)C(c2ccc(Br)cc2)N2CCCN12 (stereo not drawn)	-1	-3%	20%	4%	13µM*	i
O=C(NCCc1ccccc1)c1sc2ncccc2c1-n1cccc1	/	-8%	/	/	22µM*	/
COc1ccccc1N1CCN(C(=O)c2cc(-c3ccc(C)c(F)c3)on2)CC1	/	?	/	/	35µM*	/
CCc1ccc(OCC(=O)NCC(c2ccc(OC)cc2)N2CCOCC2)cc1 (stereo not drawn)	/	-8%	/	/	0%	/
SMILES	CCT modulator	Anesthetic bind	aSyn rescue	Mito fusion yeast	TDP43 rescue	Akt phos inh
O=C(O)C1CCCCN1c1ccccc1[N+](=O)[O-] (stereo not drawn)	0	/	-3%	/	?	i
CCOc1ccccc1NC(=O)COC(=O)COc1c(Cl)cc(Cl)c2ccc(C)nc12	1	/	16%	/	4%	i
CCCC[C@]12Cc3ccccc3C(O1)c1c(cc(-c3ccccc3)oc1=O)O2	/	?	/	0%[9.22 µM]	/	/
Cc1nc2nc(Cc3ccccc3)[nH]n2c(=O)c1Cl	0	16%	-1%	-3%	21%	-114%*
O=C(NCc1c(O)ccc2ccccc12)c1ccccc1	0	-8%	7%	9%	20µM*	i
Cn1c(SCC(=O)c2ccccc2)nc2cccnc21	0	-3%	-3%	-2%	12%	i
O=C(Nc1ccc2c(c1)OCCO2)C(c1ccc(C(F)(F)F)cc1)n1c(=O)c(-c2cc3ccccc3[nH]2)nc2ccccc21 (stereo not drawn)	/	/	10µM*	/	?	i
CC1(C(=O)Nc2ccc(Cl)c(Cl)c2)CCN1C(=O)CC(c1ccccc1)c1ccccc1 (stereo not drawn)	0	/	6%	/	0%	i
Cc1ccccc1N1CCN(C(=O)C2CCC(=O)N(C3CCCC3)C2)CC1 (stereo not drawn)	-1	-6%	0%	3%	-3%	i
CN1C(=S)N(c2cccnc2)C(=O)/C1=C\c1ccc(N(C)C)cc1	-2	-7%	-11%	5%	-10%[9.22 µM]	i
Cc1ccc(Nc2nc(N3CCOCC3)nc(N3CCOCC3)n2)cc1C	0	-9%	8%	-52%	13µM*	/
CC(C)C(=O)NC(c1cccc([N+](=O)[O-])c1)c1ccc2cccnc2c1O (stereo not drawn)	0	-15%	-39%	1%	35µM*	i
O=C(NC(=S)NNC(=O)c1ccc(Cl)cc1Cl)c1cccnc1	-1	-8%	2%	0%	-21%	i
O=C(CSc1ncnc2c1oc1ccccc12)Nc1cccc(Cl)c1	1	-20%	2%	1%	12%	-108%*
Fc1ccc2nc(Nc3nc4cc5c(cc4s3)OCCO5)sc2c1	0	294%	-8%	13µM*	20%	i
Cc1ccc(O)c(NC(=O)C2CC(c3c(F)cccc3Cl)=NO2)c1 (stereo not drawn)	0	-17%	/	-31%	3.5µM*	/
COc1ccc2sc(-c3ccccc3OC)c(-c3ccc(OCCN4CCOCC4)cc3)c2c1	0	/	-25%	/	8%	i
COc1ccc(NC(=O)N2CCN(c3nc(-c4cccc(OC)c4)cs3)CC2)cc1	0	2%	-2%	23%	?	i
Cc1ccc(C(=O)N2CCN(c3ccc(F)cc3)CC2)cc1S(=O)(=O)N1CCCCC1	-2	-2%	10%	4%	?	i
Cc1nc2c(ccc3nc(NC(=O)c4ccc5c(c4)OCCO5)sc32)s1	0	-9%	-2%	-4%	0%	i
CCN(CC)CCNC(=O)c1ccc(NC(=O)c2cccc(S(=O)(=O)N(C)C3CCCCC3)c2)cc1	-3	/	-4%	/	10%	i
CCNC(=O)NC(=O)C(C)Sc1nc2cc(C(=O)OC)ccc2c(=O)n1-c1ccccc1 (stereo not drawn)	-4	-13%	-5%	1%	-4%	-122%*
CCOc1ccc(C(=O)OC(C)C(=O)N2CCN(Cc3ccccc3)CC2)cc1 (stereo not drawn)	-21	/	-2%	/	3.2µM*	i
CCCN1C(=O)C(Cc2nc3ccccc3c(=O)n2CC)c2cc(Br)ccc21 (stereo not drawn)	/	?	/	/	15%	/
